Experiment [1] is described as follows: rapamycin-like changes in RPL19A-GFP expression – cell-based, S. cerevisiae, multiplex flow cytometry, primary screen (AID 1862; in the data active = percent of DMSO control GFP below about 86%;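 also: lower values mimic rapamycin by blocking the RPL19A rise seen in DMSO cells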). The note with it: S. cerevisiae RPL19A-GFP strain, flow cytometry fluorescence, 3 h; at 10 µM; stronger effect = lower value.
Experiment [2] can be described thus: TOR pathway GLN3 branch reporter MEP2-GFP changes – S. cerevisiae, multiplex flow cytometry, primary screen (AID 1867;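 active = GFP response, as percent of the DMSO control, above the screen-wide mean plus 3 SD, about 139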;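 also: median GFP channel fluorescence of barcode-gated MEP2-GFP cells measured by flow cytometry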). The note with it: S. cerevisiae MEP2-GFP strain, 3 h, at 10 µM, stronger effect = higher value, 100% means same as DMSO wells. On the technique in general: In flow cytometry, cells or beads pass a laser one at a time.
The nature of experiment [3]: TOR pathway RTG branch CIT2 reporter changes – S. cerevisiae, GFP fusion, multiplex flow cytometry, primary screen (AID 1870;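 active = percent response above a set limit, the screen-wide mean plus 3 SD, cut at about 130% in these data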;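 also: barcoded CIT2-GFP strain pooled with four other GFP strains with rapamycin as positive control; median GFP fluorescence per well over plate mean of DMSO wells so 100% = DMSO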). The note with it: S. cerevisiae CIT2-GFP expression, 3 h, at 10 µM, stronger effect = higher value.
The nature of experiment [4]: TOR pathway LAP4-GFP level changes – S. cerevisiae, multiplex flow cytometry, primary screen (AID 1873;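 active = GFP signal, as percent of the solvent control, above the screen mean plus 3 SD, about 149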). The note with it: S. cerevisiae LAP4-GFP expression, 3 h, at 10 µM, stronger effect = higher value.
Experiment [5] can be described thus: yeast AGP1-GFP level changes, GLN3 branch – cell-based, multiplex flow cytometry, S. cerevisiae, primary screen (AID 1887;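 active = GFP signal above the screen-wide mean plus 3 SD, that is over about 124.5% of the solvent control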;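 also: AGP1-GFP fusion strain of S. cerevisiae within a five-strain barcoded multiplex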). As to conditions: 3 h, at 10 µM, stronger effect = higher value.
Experiment [6] is described as follows: reduced mouse 2C T cell binding to pMHC/ICAM-1 vesicles – MLPCN validation set, flow cytometry, LFA-1/ICAM-1 modulator project, pilot screen (AID 2523;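 active = response below a set limit, under 55% cells CD8-positive and vesicle-bound, and CD8 cells' 90th-percentile brightness under 279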;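 as to vesicle binding response: mean PE anti-B7-1 fluorescence of CD8+ cells relative to row control; 100% = QL9-loaded vesicles with DMSO vehicle in the same plate row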). The note with it: 2C mouse CD8+ T cells, at 7 µM, stronger effect = lower value; double positive events: measured here: CD8+/vesicle+ event percentage.
Experiment [7] has as its target Integrin beta-1 (Homo sapiens) + Integrin alpha-4 (Homo sapiens) (UniProt P13612+P05556). The experiment in a line: alpha4beta1 integrin LIBS antibody binding reduction – U937 cells, HUTS-21 mAb, flow cytometry, validation set, VLA-4 allosteric modulator project, pilot screen (AID 2674;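 active = inhibition above 50%, about 3 SD of the validation set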;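 also: antibody binding induced by the VLA-4 ligand LDV present at three times its Kd; 0% = LDV ligand with antibody and no compound and 100% = antibody without LDV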). The note with it: HUTS-21 LIBS mAb binding, at 6.7 µM, stronger effect = higher value, binding induced by LDV ligand.

A short description of experiment [8]: calorie-restriction mimetic ROS inhibitors, yeast – validation compound set, pilot screen (AID 2706;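 active = superoxide response below 65% of plate, a cut near 3 SD across the whole screen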;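 also: yeast exposed to compound for one week at 30 degrees C before staining; 100% = mean of all compound wells on the same plate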). The note with it: S. cerevisiae aging, superoxide DHE fluorescence; at 10 µM; stronger effect = lower value.
The target of experiment [9] is Beta-adrenergic receptor kinase 1 (Homo sapiens) (UniProt P25098). The experiment in a line: GRK2 binders displacing RNA aptamer, biochemical, validation, human GRK2, bead flow cytometry (AID 488806;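 active = aptamer binding inhibition above 30%, about 3 SD of noise from non-fluorescent compounds; inactive = inhibition at or below 30%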). The note with it: bead-bound GRK2, FAM-aptamer displacement, at 10 µM, stronger effect = higher value.
Chain of Beta-adrenergic receptor kinase 1 (Homo sapiens) (P25098 whole entry, looked up): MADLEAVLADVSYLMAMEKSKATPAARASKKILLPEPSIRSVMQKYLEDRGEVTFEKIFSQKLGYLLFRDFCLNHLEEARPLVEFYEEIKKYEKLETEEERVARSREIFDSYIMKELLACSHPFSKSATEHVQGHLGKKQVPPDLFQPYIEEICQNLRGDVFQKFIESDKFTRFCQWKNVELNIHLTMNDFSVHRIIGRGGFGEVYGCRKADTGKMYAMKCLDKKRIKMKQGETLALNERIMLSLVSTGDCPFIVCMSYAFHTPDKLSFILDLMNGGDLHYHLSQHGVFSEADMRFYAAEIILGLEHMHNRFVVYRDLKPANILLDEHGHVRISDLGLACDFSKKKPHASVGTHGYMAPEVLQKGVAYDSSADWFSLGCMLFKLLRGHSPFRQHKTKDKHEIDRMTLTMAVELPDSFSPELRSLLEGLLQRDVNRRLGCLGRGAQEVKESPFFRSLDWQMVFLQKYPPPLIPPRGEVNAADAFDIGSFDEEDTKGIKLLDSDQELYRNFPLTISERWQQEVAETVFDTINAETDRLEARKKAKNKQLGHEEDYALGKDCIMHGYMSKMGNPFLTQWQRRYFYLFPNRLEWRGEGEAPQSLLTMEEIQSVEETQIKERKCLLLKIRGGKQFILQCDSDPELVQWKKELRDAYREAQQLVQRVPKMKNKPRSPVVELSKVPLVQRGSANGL
Experiment [10] deals with Beta-2 adrenergic receptor (Homo sapiens) (UniProt P07550). The experiment in a line: agonist-induced loss of surface beta2AR – cell-based, FAP fluorogen, flow cytometry, validation set, pilot screen (AID 504459;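 active = percent response above 42, roughly 3 SD of non-fluorescent test compounds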;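 also: agonist-driven loss of surface beta2AR via internalization measured by FAP dye flow cytometry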). The note with it: Am2.2-beta2AR cells, at 10 µM, stronger effect = higher value.
Chain of Beta-2 adrenergic receptor (Homo sapiens) (P07550 whole entry, looked up): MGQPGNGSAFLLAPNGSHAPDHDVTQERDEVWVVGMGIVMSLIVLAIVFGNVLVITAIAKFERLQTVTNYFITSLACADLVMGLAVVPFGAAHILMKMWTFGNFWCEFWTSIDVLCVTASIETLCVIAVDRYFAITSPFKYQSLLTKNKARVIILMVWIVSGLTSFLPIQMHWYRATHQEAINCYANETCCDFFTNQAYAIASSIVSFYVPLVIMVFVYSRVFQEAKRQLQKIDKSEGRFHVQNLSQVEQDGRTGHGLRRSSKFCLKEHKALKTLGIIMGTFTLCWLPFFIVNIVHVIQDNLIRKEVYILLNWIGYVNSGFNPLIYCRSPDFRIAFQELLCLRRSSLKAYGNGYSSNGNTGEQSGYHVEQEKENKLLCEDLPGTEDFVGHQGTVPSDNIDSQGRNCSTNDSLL
Experiment [11] has as its target AP-2 complex subunit beta (Homo sapiens) (UniProt P63010). The experiment can be described thus: beta-arrestin/AP2 interaction blockers – biochemical, validation set, GST-AP2 beads, flow cytometry, pilot screen (AID 504541;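 active = inhibition above 54%, about 3 SD of non-fluorescent compounds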;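 also: AP2 carries R879A mutation and is captured from E. coli lysate; bead-bound FITC arrestin peptide fluorescence measuring arrestin peptide binding to AP2; 0% = DMSO wells and 100% = excess unlabeled arrestin peptide control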). The note with it: FITC arrestin peptide, at 10 µM, stronger effect = higher value, AP2 beta2 appendage fragment, R879A mutant.
A short description of experiment [12]: cytosolic pH regulators acting via V-ATPase – S. cerevisiae, pHLuorin, HTS validation (AID 504600).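 Also: plate controls were DMSO for no effect and reference compound for full effect.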 The note with it: V-ATPase proton transport, at 10 µM, stronger effect = higher value.
Experiment [13] deals with anti-desmoglein-3 scFv antibody binding to human DSG3. The experiment in a line: blockers of pathogenic pemphigus antibody–desmoglein-3 binding – biochemical, validation compound set, bead-based, flow cytometry, pilot screen (AID 588368;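 active = binding below the plate cutoff, the plate median minus 3 SD, with a reading above zero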;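 also: signal is the median channel fluorescence of bead-bound GFP antibody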). As to conditions: Protein G beads, DSG3-Fc, scFv-GFP binding, at 10 µM, stronger effect = lower value.
The nature of experiment [14]: Nile Red efflux blockade in pump-expressing yeast – validation compound set, multiplex, phenotypic, pilot screen (AID 588506;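 active = efflux inhibition above 0.42, the validation set average plus 4 SD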;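 also: Nile Red retained in cells so higher fluorescence means more efflux inhibition; 0 = negative control wells and 1 = enniatin B 25 µM full block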). The note with it: S. cerevisiae pump-expressing triplex, Nile Red efflux flow cytometry; at 10 µM; stronger effect = higher value; the pumps come from Candida albicans.
In experiment [15] the target is ATP-binding cassette sub-family B member 6 (Homo sapiens) (UniProt Q9NP58). The experiment can be described thus: blockers of ABCB6-driven porphyrin uptake – K562-ABCB6 cells, flow cytometry, validation set, pilot screen (AID 588550;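 active = inhibition above the screen-wide mean plus 3 SD, about 51%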;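 also: 0% = DMSO wells and 100% = benzethonium chloride 70 µM positive control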). The note with it: K562-ABCB6 porphyrin accumulation, 1 h, at 10 µM, stronger effect = higher value.
Chain of ATP-binding cassette sub-family B member 6 (Homo sapiens) (Q9NP58 whole entry, looked up): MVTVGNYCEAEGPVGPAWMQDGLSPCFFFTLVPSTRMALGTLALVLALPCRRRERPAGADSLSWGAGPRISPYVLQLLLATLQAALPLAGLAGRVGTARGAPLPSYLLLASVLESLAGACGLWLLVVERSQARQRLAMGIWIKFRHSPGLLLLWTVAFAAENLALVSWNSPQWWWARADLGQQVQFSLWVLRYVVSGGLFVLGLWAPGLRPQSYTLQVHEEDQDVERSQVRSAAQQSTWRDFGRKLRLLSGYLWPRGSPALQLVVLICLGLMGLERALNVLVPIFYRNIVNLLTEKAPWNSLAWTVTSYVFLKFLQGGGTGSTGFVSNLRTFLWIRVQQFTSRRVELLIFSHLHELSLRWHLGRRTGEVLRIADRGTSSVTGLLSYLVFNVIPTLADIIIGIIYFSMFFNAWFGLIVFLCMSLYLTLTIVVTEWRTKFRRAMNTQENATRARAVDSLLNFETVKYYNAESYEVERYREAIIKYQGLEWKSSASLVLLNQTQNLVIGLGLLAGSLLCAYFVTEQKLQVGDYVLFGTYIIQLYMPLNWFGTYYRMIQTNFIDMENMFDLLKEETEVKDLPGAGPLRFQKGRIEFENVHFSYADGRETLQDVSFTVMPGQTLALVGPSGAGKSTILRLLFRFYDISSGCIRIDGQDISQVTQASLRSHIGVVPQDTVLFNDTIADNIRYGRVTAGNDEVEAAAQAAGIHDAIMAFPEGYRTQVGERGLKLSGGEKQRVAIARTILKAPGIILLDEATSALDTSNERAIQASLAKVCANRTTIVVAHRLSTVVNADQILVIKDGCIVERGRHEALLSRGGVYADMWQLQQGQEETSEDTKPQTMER
Experiment [16] can be described thus: AML differentiation inducers, ER-HoxA9 marrow cells – cell-based, GFP/MAC1 double positive, flow cytometry, validation set, primary screen (AID 588685;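 active = differentiation response of at least 50%, scaled between solvent and reference control, from cells with both markers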;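 also: compound exposure lasts four days before antibody staining and flow analysis; 0% = DMSO wells and 100% = 5 µM fulvestrant positive control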). As to conditions: stronger effect = higher value, normalized: vehicle 0, fulvestrant 100.

The source of these data is PubChem BioAssay.

Records with an inconclusive call do not appear. Active and inactive are the calls of the source. Rule as the data show it, unless noted: active = response above about 15%; inactive = the rest.

Chain of AP-2 complex subunit beta (Homo sapiens) (P63010 whole entry, looked up, the tested form may be a part, one chain of several): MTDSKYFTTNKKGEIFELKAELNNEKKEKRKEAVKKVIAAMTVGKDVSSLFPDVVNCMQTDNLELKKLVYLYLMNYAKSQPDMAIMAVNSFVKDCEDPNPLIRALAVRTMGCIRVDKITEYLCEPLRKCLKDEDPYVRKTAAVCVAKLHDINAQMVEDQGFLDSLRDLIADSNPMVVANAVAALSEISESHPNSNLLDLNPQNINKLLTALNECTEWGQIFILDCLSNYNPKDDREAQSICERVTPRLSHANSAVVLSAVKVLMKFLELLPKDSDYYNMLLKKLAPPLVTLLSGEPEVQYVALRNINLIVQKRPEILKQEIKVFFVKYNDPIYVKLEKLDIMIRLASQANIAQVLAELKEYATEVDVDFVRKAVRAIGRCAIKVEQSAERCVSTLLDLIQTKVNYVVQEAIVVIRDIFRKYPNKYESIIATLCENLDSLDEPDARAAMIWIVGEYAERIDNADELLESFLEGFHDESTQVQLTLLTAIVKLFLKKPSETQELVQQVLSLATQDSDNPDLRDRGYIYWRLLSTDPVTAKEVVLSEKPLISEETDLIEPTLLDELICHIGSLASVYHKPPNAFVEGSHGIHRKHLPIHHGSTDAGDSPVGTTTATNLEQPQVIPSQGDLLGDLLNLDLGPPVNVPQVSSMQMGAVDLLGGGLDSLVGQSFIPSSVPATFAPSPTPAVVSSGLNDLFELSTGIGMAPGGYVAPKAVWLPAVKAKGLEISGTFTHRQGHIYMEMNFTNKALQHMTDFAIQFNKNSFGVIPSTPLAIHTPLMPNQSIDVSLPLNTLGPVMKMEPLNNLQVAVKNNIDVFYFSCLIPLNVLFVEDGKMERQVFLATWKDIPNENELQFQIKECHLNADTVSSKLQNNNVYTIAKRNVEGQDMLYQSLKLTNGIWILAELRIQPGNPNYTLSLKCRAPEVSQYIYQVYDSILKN
Chain of Integrin beta-1 (Homo sapiens) + Integrin alpha-4 (Homo sapiens) (P05556 whole entry, looked up): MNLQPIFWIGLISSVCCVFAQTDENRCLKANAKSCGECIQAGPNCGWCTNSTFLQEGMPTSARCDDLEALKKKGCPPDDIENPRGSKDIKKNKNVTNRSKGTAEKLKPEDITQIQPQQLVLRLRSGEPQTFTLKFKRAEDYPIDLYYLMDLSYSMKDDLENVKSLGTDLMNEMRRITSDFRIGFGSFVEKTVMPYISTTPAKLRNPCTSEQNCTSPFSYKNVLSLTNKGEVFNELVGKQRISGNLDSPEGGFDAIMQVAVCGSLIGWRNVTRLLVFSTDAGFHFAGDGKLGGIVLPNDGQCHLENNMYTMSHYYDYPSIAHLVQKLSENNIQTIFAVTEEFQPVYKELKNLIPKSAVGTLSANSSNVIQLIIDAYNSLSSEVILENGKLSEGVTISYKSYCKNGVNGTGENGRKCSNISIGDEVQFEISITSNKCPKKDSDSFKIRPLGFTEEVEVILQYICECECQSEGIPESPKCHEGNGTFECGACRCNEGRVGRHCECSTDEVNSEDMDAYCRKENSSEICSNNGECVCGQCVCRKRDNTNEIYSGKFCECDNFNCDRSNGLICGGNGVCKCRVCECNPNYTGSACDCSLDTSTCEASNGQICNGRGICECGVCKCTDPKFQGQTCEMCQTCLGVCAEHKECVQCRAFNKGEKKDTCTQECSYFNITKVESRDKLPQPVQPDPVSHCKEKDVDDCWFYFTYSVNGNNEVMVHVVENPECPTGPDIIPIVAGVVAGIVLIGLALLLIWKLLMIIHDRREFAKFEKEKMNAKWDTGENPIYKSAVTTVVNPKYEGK
Chain of Integrin beta-1 (Homo sapiens) + Integrin alpha-4 (Homo sapiens) (P13612 whole entry, looked up): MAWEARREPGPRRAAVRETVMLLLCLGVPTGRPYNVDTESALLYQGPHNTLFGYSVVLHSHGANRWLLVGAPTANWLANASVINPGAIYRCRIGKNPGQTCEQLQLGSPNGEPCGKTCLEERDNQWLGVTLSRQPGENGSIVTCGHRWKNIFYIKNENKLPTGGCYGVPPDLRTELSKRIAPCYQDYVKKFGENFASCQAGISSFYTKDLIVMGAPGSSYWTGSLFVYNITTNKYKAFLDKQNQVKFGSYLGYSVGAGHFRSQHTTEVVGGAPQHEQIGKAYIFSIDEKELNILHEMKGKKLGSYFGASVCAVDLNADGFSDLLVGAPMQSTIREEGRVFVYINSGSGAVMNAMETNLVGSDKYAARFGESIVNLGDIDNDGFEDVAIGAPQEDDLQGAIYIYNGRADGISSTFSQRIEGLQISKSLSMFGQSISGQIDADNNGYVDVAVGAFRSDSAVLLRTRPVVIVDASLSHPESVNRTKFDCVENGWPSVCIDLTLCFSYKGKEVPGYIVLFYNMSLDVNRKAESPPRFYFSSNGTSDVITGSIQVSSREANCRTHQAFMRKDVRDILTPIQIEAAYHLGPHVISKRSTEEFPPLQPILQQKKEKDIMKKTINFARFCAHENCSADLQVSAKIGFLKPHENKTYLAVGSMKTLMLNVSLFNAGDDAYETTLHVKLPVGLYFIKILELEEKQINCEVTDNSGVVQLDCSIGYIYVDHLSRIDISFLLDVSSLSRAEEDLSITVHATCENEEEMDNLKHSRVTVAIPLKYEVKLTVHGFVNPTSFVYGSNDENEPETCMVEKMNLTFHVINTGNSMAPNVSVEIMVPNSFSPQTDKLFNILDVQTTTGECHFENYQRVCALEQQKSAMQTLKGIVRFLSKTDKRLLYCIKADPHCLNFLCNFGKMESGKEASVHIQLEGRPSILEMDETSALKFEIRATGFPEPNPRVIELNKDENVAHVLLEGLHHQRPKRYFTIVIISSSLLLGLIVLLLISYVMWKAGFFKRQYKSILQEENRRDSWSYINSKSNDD

For `O=C(c1ccco1)N1CCCN(Cc2nc(-c3ccc4c(c3)OCO4)no2)CC1`, the percent of DMSO control GFP in experiment [1] was 104% (inactive). Further, the GFP response vs DMSO in experiment [2] is 103% (inactive); in experiment [4], 98.6% (inactive). Also, in experiment [3], the percent response of DMSO control was 106% (inactive). Besides, the GFP response, % of DMSO in experiment [5] is 102% (inactive). In experiment [6], this molecule registered a double positive events of 62.2%. Also, the vesicle binding response in experiment [6] is 310% (inactive). The inhibition in experiment [7] is -0.45% (inactive); in experiment [11], 7.41% (inactive); in [15] it was 10% (inactive). Further, in experiment [8], the superoxide response (% of plate) is 102% (inactive). The aptamer binding inhibition in experiment [9] was 2% (inactive). The response was -9.4% (inactive) in experiment [10] and -0.63% (inactive) in experiment [12]. In addition, the binding (% of control) in experiment [13] was 94.7% (inactive). Further, in experiment [14], the efflux inhibition (fraction of control) was 0.02 (inactive). Also, the differentiation response in experiment [16] is -11.5% (inactive).
Turning to `Cc1cc(-c2nn(-c3ccccc3F)cc2CN2CCCC(O)C2)c(C)s1` (stereo not given), in [1], the percent of DMSO control GFP is 97.6% (inactive). The GFP response vs DMSO in experiment [2] is 101% (inactive); in experiment [4], 117% (inactive). In addition, in experiment [3], the percent response of DMSO control was 97.7% (inactive). Moreover, in experiment [5], the GFP response, % of DMSO is 107% (inactive). Besides, the double positive events in experiment [6] came out at 56.6%. Besides, the vesicle binding response in experiment [6] is 148% (inactive). The inhibition in experiment [7] was 5.69% (inactive); in experiment [11], -12.6% (inactive); in experiment [15], 0% (inactive). Besides, the superoxide response (% of plate) in experiment [8] is 84.2% (inactive). In addition, the aptamer binding inhibition in experiment [9] was -2% (inactive). Besides, the response in experiment [10] was -40.3% (inactive); in [12], -5.22% (inactive). Further, in experiment [13], the binding (% of control) was 103% (inactive). The efflux inhibition (fraction of control) in [14] was -0.04 (inactive). Moreover, the differentiation response in experiment [16] is -13.9% (inactive).
For the molecule `COc1ccc(/C=C2\CC/C(=C\c3ccc(OC)c(OC)c3)C2=O)cc1OC`, in experiment [1], the percent of DMSO control GFP was 99.8% (inactive). For the same molecule, the figures for the GFP response vs DMSO in [2] and in experiment [4] were 103% (inactive) and 97.2% (inactive), respectively. The percent response of DMSO control in [3] is 97.1% (inactive). The GFP response, % of DMSO in experiment [5] is 96.6% (inactive). In experiment [6], this molecule came in with a double positive events of 59.8%. Also, the vesicle binding response in experiment [6] was 254% (inactive). Moreover, the inhibition is -18.9% (inactive) in experiment [7], 0.71% (inactive) in experiment [11] and 2% (inactive) in experiment [15]. For the same molecule, the superoxide response (% of plate) in experiment [8] was 99% (inactive). Further, the aptamer binding inhibition in experiment [9] was 3% (inactive). Also, the figures for the response in experiment [10] and in experiment [12] were 17.4% (inactive) and -0.5% (inactive), respectively. Further, the binding (% of control) in experiment [13] was 98.8% (inactive). Besides, the efflux inhibition (fraction of control) in experiment [14] is 0.1 (inactive). In addition, the differentiation response in [16] was -5.68% (inactive).
On to `CC(C)N(Cc1nccn1C)C(=O)CC1C(=O)NCCN1Cc1ccccc1C(F)(F)F` (stereo not given), for which, in [1], the percent of DMSO control GFP was 102% (inactive). In addition, the GFP response vs DMSO in experiment [2] is 98.7% (inactive); in experiment [4], 97% (inactive). Moreover, the percent response of DMSO control in [3] is 102% (inactive). Besides, the GFP response, % of DMSO in experiment [5] was 103% (inactive). This molecule gave a double positive events in experiment [6] of 71.7%. Moreover, the vesicle binding response in experiment [6] was 182% (inactive). Also, the inhibition was 4.27% (inactive) in [7], -0.01% (inactive) in experiment [11] and 6% (inactive) in experiment [15]. In experiment [8], the superoxide response (% of plate) was 82.9% (inactive). In addition, in experiment [9], the aptamer binding inhibition is -2% (inactive). In addition, the response in [10] is 2.35% (inactive); in experiment [12], -1.67% (inactive). The binding (% of control) in experiment [13] was 102% (inactive). The efflux inhibition (fraction of control) in experiment [14] was -0.5 (inactive). Further, in experiment [16], the differentiation response is -0.18% (inactive).
As for `COc1ccccc1NC(=O)C12CCC(C)(C(=O)C1)C2(C)C` (stereo not given), in [1], the percent of DMSO control GFP is 99.3% (inactive). For the same molecule, the figures for the GFP response vs DMSO in experiment [2] and in experiment [4] were 105% (inactive) and 124% (inactive), respectively. The percent response of DMSO control in [3] was 102% (inactive). The GFP response, % of DMSO in experiment [5] is 109% (inactive). In [6], the double positive events stood at 63.5%. For the same molecule, the vesicle binding response in experiment [6] was 173% (inactive). Further, the inhibition in experiment [7] was -2.82% (inactive); in [11], 15.9% (inactive); in [15] it was 1% (inactive). Besides, the superoxide response (% of plate) in experiment [8] is 121% (inactive). Further, the aptamer binding inhibition in experiment [9] was 5% (inactive). In addition, the response in experiment [10] is -14.9% (inactive); in experiment [12] it was -0.35% (inactive). Moreover, the binding (% of control) in experiment [13] is 102% (inactive). The efflux inhibition (fraction of control) in experiment [14] was 0 (inactive). In [16], the differentiation response is -4% (inactive).

What is called inhibition is the drop in the measured response relative to a control, in per cent.
